About 2,000 (36%) of roughly 5,500 compounds were called active. Roughly 18% stayed inconclusive and do not appear here. Cut-off read from the data, not from the text of the source: active = normalized growth mostly below about 0.91 (no sharp cut-off); inconclusive = no clear call, values can overlap the other calls; inactive = mostly above about 0.92. Some of the results follow.
Assay: chemical genetic growth profiling, strain panel (AID 1159580);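 note: tested at 20 µM; growth read once vehicle control cultures reached saturation at 30 °C; 1 = growth at the plate median or of vehicle wells; lower values mean less growth of the strain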
Conditions: S. cerevisiae deletion strains, growth OD
[1] = locus YHR030C, strain SLT2, hits give low values
[2] = locus YHR079C, strain IRE1, hits give low values
[3] = locus YJL095W, strain BCK1, hits give low values
[4] = locus YJR066W, strain TOR1, hits give low values
[5] = locus YLR113W, strain HOG1, hits give low values
[6] = locus YNL183C, strain NPR1, hits give low values
[7] = locus YOR231W, strain MKK1, hits give low values
[8] = locus YPL256C, strain CLN2, hits give low values

Measured: normalized growth

CC(C)CC(NC(=O)CCN)C(=O)O (centres undefined)
inactive: [1] 0.976 | [2] 0.964 | [3] 0.974 | [4] 0.896 | [5] 0.986 | [6] 0.886 | [7] 0.993 | [8] 0.975

NCCCN=c1ccc2c3c1c(O)c1c(O)ccc(=O)c1c3[nH]n2CCNCCO
inactive: locus YAR019C, strain CDC15, hits give low values 0.984 | locus YBL105C, strain PKC1, hits give low values 0.977 | locus YBR135W, strain CKS1, hits give low values 0.986 | locus YBR136W, strain MEC1, hits give low values 0.97 | locus YBR160W, strain CDC28, hits give low values 0.982 | locus YDL017W, strain CDC7, hits give low values 0.976 | locus YDL028C, strain MPS1, hits give low values 0.976 | locus YDL101C, strain DUN1, hits give low values 0.969 | locus YDL108W, strain KIN28, hits give low values 0.978 | locus YDL132W, strain cdc53, hits give low values 0.979 | locus YDL214C, strain PRR2, hits give low values 0.993 | locus YDR052C, strain DBF4, hits give low values 0.976 | locus YDR054C, strain cdc34, hits give low values 0.974 | locus YDR226W, strain ADK1, hits give low values 0.984 | locus YDR477W, strain SNF1, hits give low values 0.977 | locus YER123W, strain YCK3, hits give low values 0.978 | locus YER133W, strain GLC7, hits give low values 0.977 | locus YFL009W, strain cdc4, hits give low values 0.982 | locus YFL029C, strain CAK1, hits give low values 0.986 | locus YFR003C, strain YPI1, hits give low values 0.973 | locus YFR019W, strain FAB1, hits give low values 0.948 | locus YFR028C, strain CDC14, hits give low values 0.981 | locus YGR040W, strain KSS1, hits give low values 0.977 | locus YGR052W, strain FMP48, hits give low values 0.984 | locus YGR092W, strain DBF2, hits give low values 0.688 | [1] 1.03 | [2] 1.01 | locus YHR082C, strain KSP1, hits give low values 1.05 | locus YHR205W, strain SCH9, hits give low values 0.916 | locus YIL147C, strain SLN1, hits give low values 0.969 | [3] 0.893 | locus YJL128C, strain PBS2, hits give low values 0.957 | locus YJL157C, strain FAR1, hits give low values 0.994 | locus YJR016C, strain ILV3, hits give low values 0.982 | locus YJR066W, strain TOR1 (second series), hits give low values 0.964 | [4] 1.01 | locus YKL048C, strain ELM1, hits give low values 0.94 | locus YKL067W, strain YNK1, hits give low values 0.983 | locus YKL101W, strain HSL1, hits give low values 0.957 | locus YKL193C, strain SDS22, hits give low values 0.971 | locus YKL203C, strain TOR2, hits give low values 1.01 | [5] 0.982 | locus YLR133W, strain CKI1, hits give low values 0.993 | locus YLR403W, strain SFP1, hits give low values 0.916 | locus YML070W, strain DAK1, hits give low values 0.956 | locus YMR001C, strain CDC5, hits give low values 0.984 | locus YMR205C, strain PFK2 (second series), hits give low values 1 | locus YMR277W, strain FCP1, hits give low values 0.975 | locus YNL006W, strain LST8, hits give low values 0.989 | locus YNL020C, strain ARK1, hits give low values 0.992 | locus YNL161W, strain CBK1, hits give low values 0.986 | [6] 1 | locus YNL207W, strain RIO2, hits give low values 0.975 | locus YNL222W, strain SSU72, hits give low values 0.995 | locus YNL307C, strain MCK1 (second series), hits give low values 0.82 | locus YOL078W, strain AVO1, hits give low values 0.971 | locus YOL136C, strain PFK27, hits give low values 0.965 | locus YOR061W, strain CKA2, hits give low values 0.874 | locus YOR119C, strain RIO1, hits give low values 1 | [7] 0.996 | locus YOR329C, strain SCD5, hits give low values 0.975 | locus YPL031C, strain PHO85, hits give low values 0.96 | locus YPL153C, strain RAD53, hits give low values 0.97 | locus YPL204W, strain HRR25, hits give low values 0.951 | locus YPL209C, strain IPL1, hits give low values 0.98 | locus YPR025C, strain CCL1, hits give low values 0.979 | locus YPR106W, strain ISR1, hits give low values 0.976 | locus YPR111W, strain DBF20, hits give low values 0.979 | strain NNK1, hits give low values 0.978 | strain TSCII, hits give low values 0.981
active: [8] 1.16 [resistant]
